# Source: PMC5540273 (PLoS ONE, 2017)
# Where “and” joins values, the source holds several entries; their conditions need not be identical. Equal entries are not always repeated. Where two headings read alike, the source gives them in different places.
# Legend:
# AURKC = settings: concentration: 1 μM, replicates: in singlicate; n = 1
# AXL = settings: concentration: 1 μM, replicates: in singlicate, n = 1
# BIKE = system: T1, BIKE; settings: concentration: 1 μM, replicates: in singlicate, n = 1
# T1 construct: gene BMP2K
# BLK = settings: concentration: 1 μM, replicates: in singlicate; n = 1
# BMPR1A = settings: concentration: 1 μM, replicates: in singlicate; n = 1
# BMPR1B = settings: concentration: 1 μM, replicates: in singlicate, n = 1
# BMPR2 = settings: concentration: 1 μM, replicates: in singlicate, n = 1
# BMX = settings: concentration: 1 μM, replicates: in singlicate, n = 1
# BRAF = settings: concentration: 1 μM, replicates: in singlicate, n = 1
# BRK = system: T2, BRK; settings: concentration: 1 μM, replicates: in singlicate, n = 1
# T2 construct: gene PTK6
# BRSK1 = settings: concentration: 1 μM, replicates: in singlicate; n = 1
# BRSK2 = settings: concentration: 1 μM, replicates: in singlicate; n = 1
# BTK = settings: concentration: 1 μM, replicates: in singlicate, n = 1
# BUB1 = settings: concentration: 1 μM, replicates: in singlicate, n = 1
# CAMK1B = settings: concentration: 1 μM, replicates: in singlicate, n = 1
# CAMK1D = settings: concentration: 1 μM, replicates: in singlicate, n = 1
# CAMK1G = settings: concentration: 1 μM, replicates: in singlicate; n = 1
# CAMK1 = settings: concentration: 1 μM, replicates: in singlicate, n = 1
# CAMK2A = settings: concentration: 1 μM, replicates: in singlicate; n = 1
# CAMK2B = settings: concentration: 1 μM, replicates: in singlicate; n = 1
# 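Note: KINOMEscan kinase panel screen.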
smiles,measurement,setting,value
COC(=O)c1c(-c2ccccc2)c2cc(Cl)ccc2c(=O)n1Cc1ccc(S(C)(=O)=O)cc1,%Inh,AURKC,0%
same,%Inh,AXL,0%
same,%Inh,BIKE,0%
same,%Inh,BLK,0%
same,%Inh,BMPR1A,0%
same,%Inh,BMPR1B,5%
same,%Inh,BMPR2,0%
same,%Inh,BMX,17%
same,%Inh,BRAF,65%
same,%Inh,BRK,7%
same,%Inh,BRSK1,0%
same,%Inh,BRSK2,0%
same,%Inh,BTK,25%
same,%Inh,BUB1,0%
same,%Inh,CAMK1B,0%
same,%Inh,CAMK1D,0%
same,%Inh,CAMK1G,9%
same,%Inh,CAMK1,2%
same,%Inh,CAMK2A,0%
same,%Inh,CAMK2B,0%
COC(=O)c1cccc(NC(=O)NCCNc2ccnc(Nc3ccc(F)cc3)n2)c1 [GSK1379883],%Inh,AURKC,32%
same,%Inh,AXL,5%
same,%Inh,BIKE,22%
same,%Inh,BLK,0%
same,%Inh,BMPR1A,0%
same,%Inh,BMPR1B,0%
same,%Inh,BMPR2,0%
same,%Inh,BMX,21%
same,%Inh,BRAF,0%
same,%Inh,BRK,24%
same,%Inh,BRSK1,0%
same,%Inh,BRSK2,0%
same,%Inh,BTK,0%
same,%Inh,BUB1,10%
same,%Inh,CAMK1B,2%
same,%Inh,CAMK1D,21%
same,%Inh,CAMK1G,0%
same,%Inh,CAMK1,27%
same,%Inh,CAMK2A,0%
same,%Inh,CAMK2B,0%
OCCOCCn1ccc2ncnc(Nc3ccc(Oc4cccc(Cl)c4)c(Cl)c3)c21,%Inh,AURKC,0%
same,%Inh,AXL,0%
same,%Inh,BIKE,0%
same,%Inh,BLK,3%
same,%Inh,BMPR1A,1%
same,%Inh,BMPR1B,0%
same,%Inh,BMPR2,0%
same,%Inh,BMX,13%
same,%Inh,BRAF,0%
same,%Inh,BRK,0%
same,%Inh,BRSK1,0%
same,%Inh,BRSK2,33%
same,%Inh,BTK,0%
same,%Inh,BUB1,0%
same,%Inh,CAMK1B,0%
same,%Inh,CAMK1D,0%
same,%Inh,CAMK1G,0%
same,%Inh,CAMK1,0%
same,%Inh,CAMK2A,0%
same,%Inh,CAMK2B,0%
Cc1cc(N2CCC(NS(=O)(=O)c3ccc(F)cc3)CC2)nc(Nc2cccc(C#N)c2)n1.O=C(O)C(F)(F)F [GSK1653537],%Inh,AURKC,18%
same,%Inh,AXL,7%
same,%Inh,BIKE,21%
same,%Inh,BLK,25%
same,%Inh,BMPR1A,0%
same,%Inh,BMPR1B,0%
same,%Inh,BMPR2,0%
same,%Inh,BMX,14%
same,%Inh,BRAF,0%
same,%Inh,BRK,21%
same,%Inh,BRSK1,7%
same,%Inh,BRSK2,0%
same,%Inh,BTK,0%
same,%Inh,BUB1,0%
same,%Inh,CAMK1B,0%
same,%Inh,CAMK1D,8%
same,%Inh,CAMK1G,0%
same,%Inh,CAMK1,16%
same,%Inh,CAMK2A,0%
same,%Inh,CAMK2B,0%
Cc1ccc(NC(=O)c2cccc(C#N)c2)cc1-c1ccc(C(=O)Nc2ccncc2)cc1 [GSK1398463],%Inh,AURKC,6%
same,%Inh,AXL,11%
same,%Inh,BIKE,24%
same,%Inh,BLK,31%
same,%Inh,BMPR1A,0%
same,%Inh,BMPR1B,0%
same,%Inh,BMPR2,0%
same,%Inh,BMX,26%
same,%Inh,BRAF,29%
same,%Inh,BRK,14%
same,%Inh,BRSK1,15%
same,%Inh,BRSK2,0%
same,%Inh,BTK,0%
same,%Inh,BUB1,27%
same,%Inh,CAMK1B,0%
same,%Inh,CAMK1D,42%
same,%Inh,CAMK1G,67%
same,%Inh,CAMK1,49%
same,%Inh,CAMK2A,7%
same,%Inh,CAMK2B,6%
Cn1ccc2ncnc(Oc3ccc(NC(=O)Nc4cccnc4)c(Cl)c3)c21,%Inh,AURKC,0%
same,%Inh,AXL,7%
same,%Inh,BIKE,0%
same,%Inh,BLK,8%
same,%Inh,BMPR1A,0%
same,%Inh,BMPR1B,0%
same,%Inh,BMPR2,7%
same,%Inh,BMX,0%
same,%Inh,BRAF,0%
same,%Inh,BRK,0%
same,%Inh,BRSK1,6%
same,%Inh,BRSK2,0%
same,%Inh,BTK,0%
same,%Inh,BUB1,5%
same,%Inh,CAMK1B,0%
same,%Inh,CAMK1D,0%
same,%Inh,CAMK1G,27%
same,%Inh,CAMK1,21%
same,%Inh,CAMK2A,0%
same,%Inh,CAMK2B,18%
COc1ccc(-c2nc3n(c2-c2ccncc2)CCC3)cc1 [SKF-104493],%Inh,AURKC,0%
same,%Inh,AXL; 1 µM,14% and 0%
same,%Inh,BIKE; 1 µM,10% and 0%
same,%Inh,BLK,0%
same,%Inh,BMPR1A,0%
same,%Inh,BMPR1B; 1 µM,0% and 1%
same,%Inh,BMPR2; 1 µM,39% and 2%
same,%Inh,BMX; 1 µM,0% and 11%
same,%Inh,BRAF; 1 µM,23% and 0%
same,%Inh,BRK; 1 µM,2% and 0%
same,%Inh,BRSK1,0%
same,%Inh,BRSK2,0%
same,%Inh,BTK; 1 µM,14% and 0%
same,%Inh,BUB1; 1 µM,67% and 78%
same,%Inh,CAMK1B; 1 µM,0% and 26%
same,%Inh,CAMK1D; 1 µM,12% and 7%
same,%Inh,CAMK1G,0%
same,%Inh,CAMK1; 1 µM,0% and 7%
same,%Inh,CAMK2A,0%
same,%Inh,CAMK2B,0%
Cn1cc(-c2ccc3c(c2)CCN3C(=O)Cc2cccc(C(F)(F)F)c2)c2c(N)ncnc21 [GSK2606414],%Inh,AURKC,29%
same,%Inh,AXL,41%
same,%Inh,BIKE,26%
same,%Inh,BLK,36%
same,%Inh,BMPR1A,0%
same,%Inh,BMPR1B,0%
same,%Inh,BMPR2,0%
same,%Inh,BMX,2%
same,%Inh,BRAF,12%
same,%Inh,BRK,3%
same,%Inh,BRSK1,12%
same,%Inh,BRSK2,0%
same,%Inh,BTK,0%
same,%Inh,BUB1,6%
same,%Inh,CAMK1B,11%
same,%Inh,CAMK1D,10%
same,%Inh,CAMK1G,0%
same,%Inh,CAMK1,4%
same,%Inh,CAMK2A,0%
same,%Inh,CAMK2B,0%
CCCc1ccc(S(=O)(=O)NC2CCN(c3ccnc(Nc4ccc(OC)cc4)n3)C2)cc1 (centres unmarked) [GSK1379737],%Inh,AURKC,0%
same,%Inh,AXL,0%
same,%Inh,BIKE,0%
same,%Inh,BLK,30%
same,%Inh,BMPR1A,0%
same,%Inh,BMPR1B,0%
same,%Inh,BMPR2,8%
same,%Inh,BMX,0%
same,%Inh,BRAF,0%
same,%Inh,BRK,6%
same,%Inh,BRSK1,0%
same,%Inh,BRSK2,0%
same,%Inh,BTK,0%
same,%Inh,BUB1,47%
same,%Inh,CAMK1B,0%
same,%Inh,CAMK1D,11%
same,%Inh,CAMK1G,0%
same,%Inh,CAMK1,5%
same,%Inh,CAMK2A,0%
same,%Inh,CAMK2B,0%
O=C(c1ccc(-c2cc(-c3c[nH]nc3-c3ccccn3)ccn2)cc1)N1CCCC1 [GW792479],%Inh,AURKC,0%
same,%Inh,AXL,0%
same,%Inh,BIKE,18%
same,%Inh,BLK,9%
same,%Inh,BMPR1A,0%
same,%Inh,BMPR1B,9%
same,%Inh,BMPR2,0%
same,%Inh,BMX,12%
same,%Inh,BRAF,0%
same,%Inh,BRK,0%
same,%Inh,BRSK1,0%
same,%Inh,BRSK2,2%
same,%Inh,BTK,24%
same,%Inh,BUB1,20%
same,%Inh,CAMK1B,0%
same,%Inh,CAMK1D,30%
same,%Inh,CAMK1G,0%
same,%Inh,CAMK1,32%
same,%Inh,CAMK2A,1%
same,%Inh,CAMK2B,5%
